Screens from PubChem BioAssay.
eLon inh: inhibits E. coli Lon protease | P0A9M0 | AID 602123 | inhibition, % at 7.94 µM | 360,000 compounds, 0.42% hits | purified E. coli Lon protease, fluorescence polarization; in the data active = inhibition above about 13%, passing the limit was not always enough;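 also: 0% = enzyme with probe and DMSO and 100% = no enzyme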
GLD-1 TGE inh: GLD-1-TGE RNA interaction inhibition (C. elegans) | Q17339 | purified GLD-1 + fluorescein TGE RNA, fluorescence polarization | inhibition, % at 5.96 µM | 320,000 compounds, 0.44% hits | AID 2280;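 active = percent inhibition above a per-plate cutoff, the plate mean of test compounds plus 3 SD, cut at about 30% in these data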;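 also: 0% = DMSO wells with GLD-1 and probe and 100% = wells lacking GLD-1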
MCL1 BIM primary: inhibitors of human MCL1 binding to BIM-BH3 peptide; 320,000 compounds, 0.68% hits; GST-MCL1 / FITC-Bim-BH3 fluorescence polarization; AID 2057; inhibition, % at 10.9 µM; Q07820;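 active = inhibition above the mean inhibition of all tested compounds plus 3 SD, set per campaign, cut at about 40% in these data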;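 also: 0% = DMSO wells and 100% = unlabeled Bim-BH3 peptide control; higher means more loss of mP so more displacement of Bim peptide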
MEX-5 binding: C. elegans MEX-5 TCR-2 RNA binding activity; Q9XUB2; MEX-5/FITC-TCR2 RNA binding, fluorescence polarization; stronger effect = lower value; activity score (negative = inhibition of binding), % at 10 µM; 300,000 compounds, 0.38% hits; AID 1832;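 active = inhibition past about -25% in most replicates, and total fluorescence under double the plate's negative control median, limit read from the data; inconclusive = replicates evenly split on the limit, or fluorescence at least double controls; inactive = too little inhibition in most replicates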;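 also: 0% = DMSO and -100% = 5 µM competing unlabeled TCR2 RNA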
Target sequence (Q9XUB2 whole entry, looked up): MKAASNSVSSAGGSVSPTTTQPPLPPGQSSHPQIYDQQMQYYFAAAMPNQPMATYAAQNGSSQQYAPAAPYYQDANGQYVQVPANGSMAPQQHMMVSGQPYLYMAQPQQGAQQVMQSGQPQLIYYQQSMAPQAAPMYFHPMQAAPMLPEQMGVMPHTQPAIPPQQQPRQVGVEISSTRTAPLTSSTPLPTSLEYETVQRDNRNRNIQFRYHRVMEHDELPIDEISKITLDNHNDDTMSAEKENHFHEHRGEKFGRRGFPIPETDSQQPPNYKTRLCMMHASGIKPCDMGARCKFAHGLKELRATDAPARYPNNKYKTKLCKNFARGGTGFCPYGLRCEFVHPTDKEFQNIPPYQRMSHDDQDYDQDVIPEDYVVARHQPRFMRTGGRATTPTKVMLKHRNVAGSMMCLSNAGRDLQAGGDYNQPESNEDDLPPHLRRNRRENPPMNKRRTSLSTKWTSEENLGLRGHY
EBV gp42 inh: EBV gp42 inhibition; Q1HVG2; Fluorescence polarization binding assay, mP read-out; inhibition, % (tested at 21.74 µM); 220,000 compounds, 0.42% hits; AID 1085; in the data active = inhibition above about 50%
Target sequence (Q1HVG2 whole entry, looked up): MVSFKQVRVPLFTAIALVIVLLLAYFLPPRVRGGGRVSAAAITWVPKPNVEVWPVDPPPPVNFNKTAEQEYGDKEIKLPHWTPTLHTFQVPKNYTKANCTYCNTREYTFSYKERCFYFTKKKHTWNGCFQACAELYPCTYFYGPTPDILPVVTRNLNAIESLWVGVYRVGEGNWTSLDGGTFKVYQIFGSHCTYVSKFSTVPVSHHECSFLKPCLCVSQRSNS
Bcl-xL primary: blocks human Bcl-xL binding to Bim BH3 peptide. GST-Bcl-xL / FITC-Bim BH3 peptide fluorescence polarization. 320,000 compounds, 0.7% hits. Q07817. inhibition, % at 10.9 µM;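 active = inhibition above the mean of all tested compounds plus 3 SD, cutoff set per campaign, cut at about 30% in these data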;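 also: 0% = DMSO wells and 100% = unlabeled Bim-BH3 peptide competitor; inhibitors lower millipolarization by displacing the labeled peptide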
eLon confirm: confirmation of E. coli Lon protease inhibitors; shares compounds with eLon inh; purified E. coli Lon, fluorescence polarization; inhibition, % at 7.94 µM; 1,400 compounds, 31% hits; in the data active = inhibition above about 16%;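 also: 0% = enzyme with probe and DMSO and 100% = no enzyme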
* marks the source's active call; other numbers are inactive results; ? = inconclusive; nt = no result given; + = active, no number. An excerpt weighted towards active compounds, which were near 1.4% of everything screened.

SMILES | eLon inh | GLD-1 TGE inh | MCL1 BIM primary | MEX-5 binding | EBV gp42 inh | Bcl-xL primary | eLon confirm
CCOC(=O)c1ccc(-c2ccc3ncnc(NCc4csc(C)n4)c3c2)o1 | -2 | nt | nt | nt | nt | nt | nt
O=C1CCC(=O)c2ccc3c4c(ccc1c24)CC3 | 4 | nt | nt | nt | nt | nt | nt
CC1CCc2sc3c(c2C1)c(=O)n(CC(=O)O)c(=O)n3Cc1ccc(Cl)cc1 (stereo not given) | -5 | -4 | 9 | 1 | nt | 7 | nt
O=C(NC(=S)NNS(=O)(=O)c1ccccc1)c1ccccc1[N+](=O)[O-] | 23* | 0 | 10 | -5 | 4 | 9 | -48
CC(=O)Nc1ccc(S(=O)(=O)NCc2ccc3[nH]c(C)cc3c2)cc1 | 19* | 9 | 11 | 0 | -10 | 9 | 7
O=C1c2ccccc2C(=O)N1SC1CCCCC1 | 19* | 2 | 9 | 1 | -39 | 6 | -65
CC1=NN(C(=S)Nc2ccccc2)C(c2ccccc2)C1 (stereo not given) | 84* | 4 | -3 | -3 | -23 | 0 | 9
CCCCCCCN1C(Nc2ccccc2)=NC[C@@H]1C | -5 | -10 | -2 | nt | nt | 4 | nt
CS(=O)(=O)N(CC(=O)O)Cc1cccc(CN(CC(=O)O)S(C)(=O)=O)c1 | 7 | -3 | 5 | 4 | nt | 7 | nt
N#Cc1c(NCc2ccccc2)ccnc1NCc1cccnc1 | 17* | 6 | 10 | 1 | -21 | 0 | -54
CCN1CC=C2C(C#N)=C(N)C(C#N)(C#N)C(c3cc(Cl)ccc3Cl)C2C1 (stereo not given) | 28* | 104* | 150* | ? | 73* | 122* | -4
Cc1cccc(NC(=O)C2C3C=CC(O3)C2C(=O)O)c1 (stereo not given) | nt | 10 | 6 | -2 | nt | 8 | nt
CCc1cccc(C)c1NC(=O)c1ccccc1 | -1 | 6 | -1 | -4 | 1 | -1 | nt
CC[C@]12CCCN3CCc4c(n(c5ccccc45)[C@](O)(C(=O)OC)C1)[C@@H]32 | -4 | 2 | 5 | nt | nt | 3 | nt
NC(=O)c1c(NC(=O)C2CCCO2)sc2c1CCC2 (stereo not given) | -1 | 1 | 5 | 0 | -1 | -3 | nt
C=CC[C@H](CC(=O)N(CCO)Cc1ccccc1)C(=O)N[C@@H](COC(=O)[C@@H](CC=C)CC(=O)OC(C)(C)C)Cc1c[nH]c2ccccc12 | 21* | 2 | nt | nt | nt | nt | 8
CCN(CC)C(=O)[C@H]1CC(CC(=O)NCCCN(C)C)C(=O)N2CCc3c([nH]c4ccc(OC)cc34)[C@]12C (stereo not given in full) | + | nt | nt | nt | nt | nt | -6
O=C1C2C3C=CC(C3=C(c3ccccc3)c3ccccc3)C2C(=O)N1CCO (stereo not given) | 3 | -5 | 5 | -1 | -6 | 4 | nt
CCOc1ccc(S(=O)(=O)Nc2ccc(O)c(Sc3ncn[nH]3)c2)cc1 | 11 | 0 | 4 | -4 | 2 | 6 | nt
O=C(NCCCN1CCCC1)Nc1ccccc1[N+](=O)[O-] | 16* | -3 | 8 | -1 | nt | 1 | 9
Nc1[nH]n(-c2c(Cl)cc(Cl)cc2Cl)c(=O)c1N=Nc1ccc(S(=O)(=O)Nc2ncccn2)cc1 | 21* | 3 | nt | nt | nt | nt | 9
O=C(NCCc1ccc(Cl)cc1)C1CCN(C(=O)c2sccc2-n2cccc2)CC1 | 4 | 2 | 8 | -1 | 5 | 9 | nt
COc1ccc(NC(=O)Cn2c(=O)n(-c3ccc(CC(=O)NCc4ccco4)cc3)c(=O)c3ccccc32)cc1 | 7 | 2 | -4 | 0 | -4 | 2 | nt
O=C(O)CCC1(C(=O)O)OCCc2ccccc21 (stereo not given) | 17* | 1 | -2 | 0 | 16 | 3 | -2
COCCNC(=O)c1cc2c(=O)n3cccc(C)c3nc2n1C | -9 | 2 | -1 | 0 | nt | 1 | nt
SMILES | eLon inh | GLD-1 TGE inh | MCL1 BIM primary | MEX-5 binding | EBV gp42 inh | Bcl-xL primary | eLon confirm
Cc1nn(-c2ccc(F)cc2F)c2c1-c1nc(N3CCCC3)ncc1CC2 | 16* | 7 | -12 | -1 | -15 | -4 | 6
Oc1ccc(/C=N/Nc2ccnc3cc(Cl)ccc23)cc1O | 1 | -7 | -7 | -4 | 10 | 0 | nt
Cc1ccc(-c2[nH]c3cc(C(=O)NCCCn4ccnc4)ccc3c(=O)c2O)cc1 | 125* | 1 | 38 | -5 | -4 | -2 | 92*
NC(=O)c1ncn([C@@H]2O[C@H](CNC(=O)[C@H](N)CSCc3ccccc3)[C@@H](O)[C@H]2O)n1 | 24* | nt | nt | nt | nt | nt | 0
Cc1cc(=O)n(CC(=O)NCCN2CCOCC2)c2c1c(C)nn2-c1ccccc1 | 17* | 0 | 3 | 2 | nt | 2 | -1
CCCN(CC(=O)Nc1cc(C)on1)CC(=O)Nc1ccccc1C | 60* | 5 | 0 | nt | nt | -6 | 0
O=C(CN1C(=O)CC(c2ccco2)Sc2ccccc21)NC1CCCCC1 (stereo not given) | 3 | 2 | 2 | 1 | -15 | 3 | nt
COc1ccc(S(=O)(=O)N2CCN(C(=O)CNC(=O)c3ccc4c(c3)OCO4)CC2)cc1 | 53* | -3 | -4 | -7 | nt | 1 | -7
CCCNC(=O)c1c(N)n(-c2ccc3c(c2)OCO3)c2nc3ccccc3nc12 | 10 | 10 | 5 | -1 | -18 | 9 | nt
Cc1cc2cc3c(=O)[nH]c(=O)cc-3n(CC(O)C(O)C(O)CO)c2cc1C (stereo not given) | 87* | nt | nt | nt | nt | nt | 91*
C/C=C/c1cnc2c(c1)C(=O)N([C@H](C)CO)C[C@H](C)[C@@H](CN(C)C(=O)CN1CCOCC1)O2 | 8 | nt | nt | nt | nt | nt | nt
CC(=O)N1CCN(S(=O)(=O)c2ccc(C)cc2)C1C (stereo not given) | -2 | -2 | 4 | 0 | nt | -1 | nt
COC(=O)c1cc(NS(=O)(=O)c2cccs2)cc(NS(=O)(=O)c2cccs2)c1 | 125* | nt | nt | nt | nt | nt | 16
O=C(Cc1ccccc1F)Nc1ccccc1-c1ccccc1 | 1 | 4 | -1 | 0 | -8 | -2 | nt
COc1ccc(CNC(=O)COC(=O)c2cc(S(=O)(=O)N3CCOCC3)ccc2O)cc1OC | -8 | -1 | nt | nt | nt | nt | nt
COC/C=C/C1=CC2=CC(=O)C(C)(OC(=O)C3CCCC3)C(=O)C2=CO1 (stereo not given) | 6 | 20 | 26 | -3 | -8 | 14 | nt
CCOC(=O)C(C)Sc1nnc(Cc2cc(=O)[nH]c(=O)[nH]2)n1-c1ccc(Cl)cc1 (stereo not given) | 24* | 24 | 12 | -5 | -9 | 18 | 8
Cc1cc(C(=O)CSc2n[nH]c(N)n2)c(C)n1C1CC1 | 11 | -3 | 13 | 1 | -19 | 3 | nt
Fc1ccc(COc2ccccc2-c2ccnc3ncnn23)cc1 | 6 | -8 | -4 | 0 | -3 | -4 | nt
Cc1cc(C)c(NC(=O)C(C)N2CCCCCC2)c(C)c1 (stereo not given) | 71* | 9 | -2 | -3 | nt | 2 | -5
COc1cc(NCCCC(C)N)c2ncccc2c1 (stereo not given) | 44* | nt | nt | -26* | -21 | nt | 4
CCN1CC=C2C(C1)C(c1ccc(Cl)s1)C(C#N)=C(N)C2(C#N)C#N (stereo not given) | 81* | 76* | 114* | ? | 88* | 102* | 0
Cc1cc2cc(CNC(=S)Nc3ccc(OC(F)F)cc3)ccc2n1C | 15* | 10 | 13 | 0 | -3 | 14 | 1
CCN(CC)S(=O)(=O)c1ccc(N2CCCC2)c(NC(=O)CN2C(=O)NC3(CCCC3)C2=O)c1 | 22* | 9 | -4 | 0 | nt | 3 | -4
